Experimental data from PubChem BioAssay.
For part of these data: Results with a measured potency or affinity are listed apart. Calls of active or inactive are those of the source. No rule for the calls is given here.

target: Plasmodium falciparum protein kinase 6 (PK6, PF3D7_1337100) (UniProt Q8IDW1); assay: PfPK6 kinase inhibitors, biochemical, TCAMS library (AID 1159586); conditions: recombinant PfPK6, Kinase-Glo ATP depletion luminescence
Sequence (Q8IDW1 1-305): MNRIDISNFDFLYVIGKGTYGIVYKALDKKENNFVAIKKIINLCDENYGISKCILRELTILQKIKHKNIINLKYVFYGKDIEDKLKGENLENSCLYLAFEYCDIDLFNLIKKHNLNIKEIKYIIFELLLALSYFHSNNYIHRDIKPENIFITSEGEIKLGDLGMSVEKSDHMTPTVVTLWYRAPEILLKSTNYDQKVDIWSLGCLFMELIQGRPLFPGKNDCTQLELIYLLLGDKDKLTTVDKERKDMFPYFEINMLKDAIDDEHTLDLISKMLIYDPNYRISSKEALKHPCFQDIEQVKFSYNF

outcome, inactive:
CC(C)c1ccc(C(NC(=O)C2CCCCC2)c2ccc3cccnc3c2O)cc1 (stereo not drawn), O=C(/C=C/c1ccc(Cl)c(Cl)c1)NCCCCCCN1CCN(C(=O)Nc2ccc(OC(F)F)cc2)CC1, COc1cc2ncnc(Nc3ccc(Br)c(Cl)c3)c2cc1OC, COc1cccc(C=CC(=O)N(CCN)Cc2ccccc2)c1, c1cc(COc2ccc(C3=NCCN3)cc2)nc(COc2ccc(C3=NCCN3)cc2)c1, O=C(Nc1cc(C(F)(F)F)cc(C(F)(F)F)c1)Nc1ccc(Cl)c(Cl)c1, Cc1cccc2[nH]c(-c3cccc(-c4cccc(NC(=O)Cc5cnc[nH]5)c4)c3)nc12, Cc1cc(N2CCCC2)nc(Nc2ccc(NC(=O)C3CCCC3)cc2)n1, CCNC(=O)c1ccc2c(c1)c(C)c(C)n2Cc1ccc(F)cc1, O=C(c1cc(-c2ccccc2O)on1)N1CCN(C(c2ccccc2)c2ccccc2)CC1, CCOC(=O)NCC(=O)Nc1cccc(-c2cccc(-c3nc4ccc(C(F)(F)F)cc4[nH]3)c2)c1, CN1CCCC(CN2CCN(Cc3ccc(-c4ccc(-c5nc6ccccc6[nH]5)s4)cc3)CC2)C1 (stereo not drawn), Cc1cccc2[nH]c(-c3ccc(-c4cccc(CN5CCC(C(N)=O)CC5)c4)cc3)nc12, Cc1c(F)cc(C(=O)NC2CC2)cc1-c1ccc2c(cnn2S(=O)(=O)c2cccs2)c1, CC(C)Nc1cc(C(=O)N[C@@H](Cc2ccccc2)[C@H](O)CNC2CCOCC2)c(F)c(N2CCCCS2(=O)=O)c1, Cc1cnc(NCC2CCCCC2)nc1NCC(=O)Nc1ccccc1, FC(F)(F)c1cccc(NC(=S)NN=Cc2ccccn2)c1, OC1(c2ccc(Br)cc2)CCN(C2CCN(Cc3ccccc3)CC2)CC1, CCOc1ccc2nc(C)cc(NN=Cc3ccncc3)c2c1, COc1ccc2nccc([C@@H](O)CN3CCC(NCc4cc5ccccc5o4)CC3)c2c1, COc1ccc(C(=O)Nc2ccc3oc(-c4ccc(C(F)(F)F)cc4)cc3c2)cc1CCCN(C)C, CCc1cn(C)c2c(N3CCCC3=O)cc(C(=O)N[C@@H](Cc3ccccc3)[C@H](O)CNC(C)(C)c3cccc(OC)c3)cc12, O=C(Nc1cccc(-c2ccc(CN3CCCC3)cc2)c1)c1ccc(F)cc1, CCC(CC)OC(=O)C(C)c1cccc(C(=O)c2ccccc2)c1 (stereo not drawn), N#Cc1ccc2c(c1)CCN(CCC1CCC(NC(=O)/C=C/c3cnc4ccccc4c3)CC1)CC2 (stereo not drawn), CN1CCC(N2CCN(Cc3ccc(-c4cccc(-c5nc6ccc(F)cc6[nH]5)c4)cc3)CC2)CC1, CC(C)(C)c1ccc2nc(-c3ccc(C(=O)NCc4cccc(C(F)(F)F)c4)cc3)[nH]c2c1, CCN1CCN(c2cc(C)c3cc(NC(=O)c4cccc([N+](=O)[O-])c4)ccc3n2)CC1, N=C(N)c1cc(Cl)cc(NC(=O)Nc2cc(Cl)cc(C(=N)N)c2)c1, N#Cc1ccc2c(c1)CCN(CCC1CCC(NC(=O)Nc3ccncc3)CC1)C2 (stereo not drawn), CCc1ccc(NC(=O)C=NN=C(N)N)cc1, Cc1ccn2c(N(Cc3ccccc3)C(=O)c3ccc(Cl)c(Cl)c3)c(-c3ccccc3)nc2c1, O=C(c1cccc(COc2ccc3c(c2)CCN(C2CCCC2)CC3)c1)N1CCN(c2ccncc2)CC1, CCCCCCCN1CC[C@H](CC(=O)Nc2ccnc3ccc(OC)cc23)[C@@H](CC)C1, CCCCCCN1CCC(NCc2ccc(OCCN3CCCC3)cc2)CC1, COc1cccc2cc(C(=O)N[C@@H](CC(C)C)C(=O)N[C@H](/C=N/NC(=O)OC(C)(C)C)CC(C)C)oc12, OC(CNCc1cccc(Oc2ccc(Cl)cc2)c1)c1cccc(C(F)(F)F)c1 (stereo not drawn), COc1ccc(-c2ccc(NC(=O)c3cccc(C#N)c3)cc2)cc1CN1CCNCC1, COC(=O)CNC(c1ccccc1)c1cc(Br)ccc1NC(=O)c1ccccc1Br (stereo not drawn)

target: Protein kinase 7 (PK7), Plasmodium falciparum 3D7 (PF3D7_0213400) (UniProt Q7YTF7); assay: inhibition of Plasmodium PK7 catalytic activity – biochemical, TCAMS antimalarial set, Kinase-Glo luminescence (AID 1159587); conditions: recombinant PfPK7, Kinase-Glo ATP depletion luminescence
Sequence (Q7YTF7 1-343): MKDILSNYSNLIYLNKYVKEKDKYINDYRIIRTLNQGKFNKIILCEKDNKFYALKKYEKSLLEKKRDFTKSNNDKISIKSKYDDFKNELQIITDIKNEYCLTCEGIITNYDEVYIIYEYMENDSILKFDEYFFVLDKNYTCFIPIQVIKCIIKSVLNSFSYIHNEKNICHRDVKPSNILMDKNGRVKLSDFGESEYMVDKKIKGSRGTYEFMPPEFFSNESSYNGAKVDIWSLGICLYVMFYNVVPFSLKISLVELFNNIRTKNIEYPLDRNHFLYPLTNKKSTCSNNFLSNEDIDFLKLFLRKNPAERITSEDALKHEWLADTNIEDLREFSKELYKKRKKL

outcome, inactive:
CC(C)c1ccc(C(NC(=O)C2CCCCC2)c2ccc3cccnc3c2O)cc1 (stereo not drawn), O=C(/C=C/c1ccc(Cl)c(Cl)c1)NCCCCCCN1CCN(C(=O)Nc2ccc(OC(F)F)cc2)CC1, COc1cc2ncnc(Nc3ccc(Br)c(Cl)c3)c2cc1OC, COc1cccc(C=CC(=O)N(CCN)Cc2ccccc2)c1, c1cc(COc2ccc(C3=NCCN3)cc2)nc(COc2ccc(C3=NCCN3)cc2)c1, O=C(Nc1cc(C(F)(F)F)cc(C(F)(F)F)c1)Nc1ccc(Cl)c(Cl)c1, Cc1cccc2[nH]c(-c3cccc(-c4cccc(NC(=O)Cc5cnc[nH]5)c4)c3)nc12, Cc1cc(N2CCCC2)nc(Nc2ccc(NC(=O)C3CCCC3)cc2)n1, CCNC(=O)c1ccc2c(c1)c(C)c(C)n2Cc1ccc(F)cc1, O=C(c1cc(-c2ccccc2O)on1)N1CCN(C(c2ccccc2)c2ccccc2)CC1, CCOC(=O)NCC(=O)Nc1cccc(-c2cccc(-c3nc4ccc(C(F)(F)F)cc4[nH]3)c2)c1, CN1CCCC(CN2CCN(Cc3ccc(-c4ccc(-c5nc6ccccc6[nH]5)s4)cc3)CC2)C1 (stereo not drawn), Cc1cccc2[nH]c(-c3ccc(-c4cccc(CN5CCC(C(N)=O)CC5)c4)cc3)nc12, Cc1c(F)cc(C(=O)NC2CC2)cc1-c1ccc2c(cnn2S(=O)(=O)c2cccs2)c1, CC(C)Nc1cc(C(=O)N[C@@H](Cc2ccccc2)[C@H](O)CNC2CCOCC2)c(F)c(N2CCCCS2(=O)=O)c1, Cc1cnc(NCC2CCCCC2)nc1NCC(=O)Nc1ccccc1, FC(F)(F)c1cccc(NC(=S)NN=Cc2ccccn2)c1, OC1(c2ccc(Br)cc2)CCN(C2CCN(Cc3ccccc3)CC2)CC1, CCOc1ccc2nc(C)cc(NN=Cc3ccncc3)c2c1, COc1ccc2nccc([C@@H](O)CN3CCC(NCc4cc5ccccc5o4)CC3)c2c1, COc1ccc(C(=O)Nc2ccc3oc(-c4ccc(C(F)(F)F)cc4)cc3c2)cc1CCCN(C)C, CCc1cn(C)c2c(N3CCCC3=O)cc(C(=O)N[C@@H](Cc3ccccc3)[C@H](O)CNC(C)(C)c3cccc(OC)c3)cc12, O=C(Nc1cccc(-c2ccc(CN3CCCC3)cc2)c1)c1ccc(F)cc1, CCC(CC)OC(=O)C(C)c1cccc(C(=O)c2ccccc2)c1 (stereo not drawn), N#Cc1ccc2c(c1)CCN(CCC1CCC(NC(=O)/C=C/c3cnc4ccccc4c3)CC1)CC2 (stereo not drawn), CN1CCC(N2CCN(Cc3ccc(-c4cccc(-c5nc6ccc(F)cc6[nH]5)c4)cc3)CC2)CC1, CC(C)(C)c1ccc2nc(-c3ccc(C(=O)NCc4cccc(C(F)(F)F)c4)cc3)[nH]c2c1, CCN1CCN(c2cc(C)c3cc(NC(=O)c4cccc([N+](=O)[O-])c4)ccc3n2)CC1, N=C(N)c1cc(Cl)cc(NC(=O)Nc2cc(Cl)cc(C(=N)N)c2)c1, N#Cc1ccc2c(c1)CCN(CCC1CCC(NC(=O)Nc3ccncc3)CC1)C2 (stereo not drawn), CCc1ccc(NC(=O)C=NN=C(N)N)cc1, Cc1ccn2c(N(Cc3ccccc3)C(=O)c3ccc(Cl)c(Cl)c3)c(-c3ccccc3)nc2c1, O=C(c1cccc(COc2ccc3c(c2)CCN(C2CCCC2)CC3)c1)N1CCN(c2ccncc2)CC1, CCCCCCCN1CC[C@H](CC(=O)Nc2ccnc3ccc(OC)cc23)[C@@H](CC)C1, CCCCCCN1CCC(NCc2ccc(OCCN3CCCC3)cc2)CC1, COc1cccc2cc(C(=O)N[C@@H](CC(C)C)C(=O)N[C@H](/C=N/NC(=O)OC(C)(C)C)CC(C)C)oc12, OC(CNCc1cccc(Oc2ccc(Cl)cc2)c1)c1cccc(C(F)(F)F)c1 (stereo not drawn), COc1ccc(-c2ccc(NC(=O)c3cccc(C#N)c3)cc2)cc1CN1CCNCC1, COC(=O)CNC(c1ccccc1)c1cc(Br)ccc1NC(=O)c1ccccc1Br (stereo not drawn)
